Most compounds without a hit are left out; they make up all but 4.2% or so of the library.
tim10-1 inh: growth inhibitors of tim10-1 mutant yeast, primary screen, luminescence, uHTS; AID 463190, 2010; inhibition, % at 20 µM; 2.2% of 330,000 active; S. cerevisiae tim10-1 ts strain growth, BacTiter-Glo, 24 h;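 active = inhibition of at least 40%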;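 note: mutant grown at 25 °C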
NALP1 inh: NALP1 inflammasome inhibitors in reconstituted yeast, colorimetric, S. cerevisiae, triplicate retest; S. cerevisiae NALP1/ASC/caspase-1 growth, X-gal OD620, 72 h; inhibition, % at 10 µM; 0.61% of 280,000 active; AID 2071, 2009; in the data active = inhibition mostly above about 24%, no sharp cut-off; inactive = mostly below about 32%
NLRP3 yeast inh: NALP3 inflammasome inhibitors in reconstituted yeast, primary screen, luminescence, uHTS; Yeast reconstituted NLRP3/ASC/caspase-1, beta-gal luminescence, 24 h; inhibition, % at 10 µM; 0.39% of 330,000 active;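 active = inhibition of 50% or more; inactive = inhibition below 50%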
tim23-1 inh: growth inhibitors of tim23-1 mutant yeast, primary screen, luminescence, uHTS. S. cerevisiae tim23-1 growth, BacTiter-Glo luminescence, 24 h. inhibition, % at 20 µM. 1.3% of 330,000 active. AID 463212, 2010;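 active = growth inhibition of the mutant yeast at or above 50%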;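 note: temperature-sensitive mutant grown at 25 °C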
TIM10 inh: growth inhibitors of isogenic TIM10 control yeast, primary screen, counter-screen for tim10-1 yeast inhibitor project, luminescence, uHTS; S. cerevisiae TIM10 strain growth, BacTiter-Glo luminescence, 24 h; inhibition, % at 10 µM; 1.4% of 330,000 active;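 active = inhibition of 40% or more at the single tested concentration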;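 note: wild-type TIM10 isogenic control strain grown at permissive 25 °C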
V-ATPase pH: regulators of yeast V-ATPase proton pumping, primary screen, pHLuorin cytosolic pH fluorescence; S. cerevisiae; response, % at 10 µM; 0.37% of 350,000 active; in the data active = response mostly above about 7.3%, no sharp cut-off; inactive = mostly below about 5.4%; note: actives read high
tim10-1 confirm: growth inhibitors of tim10-1 mutant yeast, confirmation, single concentration, luminescence, S. cerevisiae. shares compounds with tim10-1 inh. S. cerevisiae tim10-1 ts strain growth, BacTiter-Glo, 24 h. inhibition, % at 20 µM. 56% of 7,400 active. AID 463213, 2010;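 active = inhibition of yeast growth at or above a set limit in either of two repeat tests at 20 µM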;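 note: tim10-1 mutant grown at permissive 25 °C to find synthetic lethal compounds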
Hits are given with their value.

COCCCn1c(=O)c2ccccc2n(Cc2ccccc2C)c1=O was read as tim10-1 inh inactive, NALP1 inh inactive, NLRP3 yeast inh inactive, tim23-1 inh inactive, TIM10 inh inactive and V-ATPase pH inactive.
`O=C1NC(Cc2ccc(O)cc2)c2nc3ccc(Cl)cc3c(=O)n2-c2cc(Cl)ccc21` (stereo unspecified) gave tim10-1 inh inactive, NLRP3 yeast inh inactive, tim23-1 inh inactive and TIM10 inh inactive.
For CCOC(=O)C1CCCCN1C(=O)c1oc2c(Cl)cc(C)cc2c1C (stereo unspecified) the results were tim10-1 inh inactive, NALP1 inh inactive, NLRP3 yeast inh inactive, tim23-1 inh inactive, TIM10 inh inactive and V-ATPase pH inactive.
Screening COc1cc(/C=C(\C#N)c2nc3ccccc3s2)cc([N+](=O)[O-])c1O returned tim10-1 inh 46, NALP1 inh inactive, NLRP3 yeast inh inactive, tim23-1 inh inactive, TIM10 inh inactive, V-ATPase pH inactive and tim10-1 confirm inactive.
COCC(=O)N1CCC(Oc2ccc(C(=O)NCCCC3CCCC3)cc2)CC1 was read as tim10-1 inh inactive, NALP1 inh inactive, NLRP3 yeast inh inactive, tim23-1 inh inactive, TIM10 inh inactive and V-ATPase pH inactive.
For CNc1nc(-c2ccccn2)nnc1-c1ccccc1 the results were tim10-1 inh 44.6, NALP1 inh inactive, NLRP3 yeast inh inactive, tim23-1 inh inactive, TIM10 inh inactive, V-ATPase pH inactive and tim10-1 confirm 32.1.
`CCOC(=O)C1CCN(C(=O)/C(C)=C\c2ccccc2)CC1` gave tim10-1 inh inactive, NALP1 inh inactive, NLRP3 yeast inh inactive, tim23-1 inh inactive, TIM10 inh inactive and V-ATPase pH inactive.
Screening OCCN1CCN(CC/C=C2/c3ccccc3Sc3ccc(C(F)(F)F)cc32)CC1 returned tim10-1 inh 51, NLRP3 yeast inh inactive, tim23-1 inh inactive, TIM10 inh inactive, V-ATPase pH inactive and tim10-1 confirm inactive.
`COC(=O)c1ccc2nc(NC(=O)C(C)(C)C)sc2c1` gave tim10-1 inh 42.2, NALP1 inh inactive, NLRP3 yeast inh inactive, tim23-1 inh inactive, TIM10 inh inactive, V-ATPase pH inactive and tim10-1 confirm 35.0.
`COc1ccc(C(=O)Nc2ccccc2C(=O)Nc2cccc(C)n2)cc1` gave tim10-1 inh inactive, NALP1 inh inactive, NLRP3 yeast inh inactive, tim23-1 inh inactive, TIM10 inh inactive and V-ATPase pH inactive.
CCOC(=O)c1c(S(=O)(=O)NCc2ccc(OC)cc2)c(C)n(C)c1C was read as tim10-1 inh inactive, NALP1 inh inactive, NLRP3 yeast inh inactive, tim23-1 inh inactive, TIM10 inh inactive and V-ATPase pH inactive.
O=C(Oc1oc(-c2ccco2)nc1C=Nc1ccccc1)c1ccoc1 was read as tim10-1 inh inactive, NALP1 inh inactive, NLRP3 yeast inh inactive, tim23-1 inh inactive, TIM10 inh inactive and V-ATPase pH inactive.
Cc1ccccc1OCC(=O)N/N=C/c1cc2ccccc2nc1Cl was read as tim10-1 inh inactive, NALP1 inh inactive, NLRP3 yeast inh inactive, tim23-1 inh inactive, TIM10 inh inactive and V-ATPase pH inactive.
`COc1ccc2cc(C(=O)N/N=C/c3cc(OC)c(OC)c(OC)c3)[nH]c2c1` gave tim10-1 inh 40.5, NALP1 inh inactive, NLRP3 yeast inh inactive, tim23-1 inh inactive, TIM10 inh inactive, V-ATPase pH inactive and tim10-1 confirm inactive.
Screening CCCCCCCCOC(=O)c1ccc(N)cc1 returned tim10-1 inh 45, NALP1 inh inactive, NLRP3 yeast inh inactive, tim23-1 inh inactive, TIM10 inh inactive, V-ATPase pH inactive and tim10-1 confirm inactive.
`COCCCNC(=S)NNC(=O)c1ccoc1C` gave tim10-1 inh inactive, NALP1 inh inactive, NLRP3 yeast inh inactive, tim23-1 inh inactive, TIM10 inh inactive and V-ATPase pH inactive.
For CCc1cccc2c(C(=O)C(NCCOC)c3ccccc3)c[nH]c12 (stereo unspecified) the results were tim10-1 inh inactive, NALP1 inh inactive, NLRP3 yeast inh inactive, tim23-1 inh inactive, TIM10 inh inactive and V-ATPase pH inactive.

Bioassay records (PubChem)
